# Where “and” joins values, the source holds several entries; their conditions need not be identical. Equal entries are not always repeated. About 83,000 compounds went through this panel and 20% of them were active in at least one assay; those are over-represented in the sample as a whole.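 Cells were grown in 96-well plates and exposed to the test compound at a single concentration for 48 hours; results are reported as percent growth, with values below 10 considered active.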 Values without a mark were called inactive. Calls of active or inactive are those of the source.
# Test system: MDA-MB-468 breast
# Assay: NCI-60 one-dose screen, 48 h (100 = growth as untreated, 0 = no growth, -100 = all killed)
# Details: 10 µM unless noted
row,Structure (SMILES),growth
1,CC(=O)NC(N)=S,109%
2,Cn1cc(-c2csc(-c3cn(C)c4ncccc34)n2)c2cc(Br)cnc21,-28.4% (active)
3,COc1ccc2c(c1)OC1=C(C(=O)OC1)C2c1cc(OC)c2c(c1)OCO2 (stereo not drawn),-7.16% (active)
4,O=C(NCO)c1ccccc1,110%
5,COc1ccc(C(=O)Nc2ncc(Cc3cccc(Cl)c3)s2)cc1OC,-1.51% (active)
6,CCCCCCCCCCCCCC[n+]1ccc(C(N)=O)cc1,-40.6% (active)
7,COc1cc(C2CC(c3ccc(Nc4ccnc5cc(Cl)ccc45)cc3)=NN2C=O)cc(OC)c1OC (stereo not drawn),-7.9% (active)
8,NC(=O)c1noc(C(=O)c2ccccc2)c1N,95.5%
9,NC(=O)NO,109%
10,CC(C)c1nc(N(C)S(C)(=O)=O)nc(-c2ccc(F)cc2)c1/C=C/C(=O)C[C@@H](O)CC(=O)O,113%
11,COc1cc(-c2csc(NC(=O)Nc3cc(Cl)cc(Cl)c3)n2)cc(OC)c1OC,-6.75% (active)
12,C=CCOc1ccc(/C(Cl)=N/N=C(\Cl)c2cc(OC)c(OC)c(OC)c2)cc1,23.3%
13,Clc1ccc(-c2nc(-c3cccs3)no2)c(Cl)c1,8.37% (active)
14,CCOCCc1c(O)nc(SC)[nH]c1=O,82.5%
15,COc1ccc(-c2nn(-c3cccc(Cl)c3)cc2-c2c(C#N)c(=O)n3[nH]c(-c4ccccc4)nc3c2C#N)cc1,97.6%
16,Cl.Fc1c[c-]c(-c2ccccn2)c(F)c1.[Pt].c1ccc(P(c2ccccc2)C([PH+](c2ccccc2)c2ccccc2)[PH+](c2ccccc2)c2ccccc2)cc1,-4.27% (active)
17,COc1ccc(N2C(=O)/C(=C/C(Cl)=C/c3ccc([N+](=O)[O-])cc3)SC2=S)cc1,-11.8% (active)
18,CCOC(=O)c1cnn(CC(C)O)c1NC(=O)NCc1ccccc1C(F)(F)F (stereo not drawn),103%
19,COc1cccc2c1C(=O)c1c(O)c3c(c(O)c1C2=O)C[C@@](O)(/C(C)=N/NC(=O)c1ccc(Cl)cc1)C[C@@H]3OC1CC(N)C(O)C(C)O1 (stereo partly drawn),-65.1% (active)
20,Nc1cc2[nH]c(=O)c3ccccc3c2cc1Br,-50.6% (active)
21,CC(C)CCNCC(O)Cn1c2ccccc2c2ccccc21 (stereo not drawn),2.41% (active)
22,COc1cc(-c2cc(/C=C3\CCCCC3=O)[nH]n2)cc(OC)c1OC,85.2%

row,Structure (SMILES),growth
1,O=S1(=O)NCCN1CCNc1nccc(-c2c(-c3cccc(O)c3)nc3sccn23)n1,96.8%
2,Cc1ccc2[nH]c(=O)cc(-n3nncc3Cn3c4ccccc4c4ccccc43)c2c1,94.7%
3,COc1cc2c(c(OC)c1OC)CCC(c1cccc(NC(=O)c3ccc(Br)cc3)c1)O2 (stereo not drawn),35.8%
4,CN(c1ccc(F)cc1)S(=O)(=O)c1ccc(-c2cnc(C3CC3)o2)cc1,-8.39% (active)
5,COc1cccc(-c2nc3sccn3c2-c2ccnc(NCCCNS(=O)(=O)c3ccc(F)cc3)n2)c1,47.9%
6,CC(C)N1CN2C(=S)NC3C2N(C1)C(=S)N3C (stereo not drawn),101%
7,Cc1ccc(C(=O)/C(=C/c2ccc([N+](=O)[O-])cc2)SCc2ccc(Cl)cc2)cc1,72.9%
8,O=C(CC(c1ccccc1)N1CCOCC1)c1ccccc1 (stereo not drawn),73.4%
9,Nc1ncnc2nc(Br)[nH]c12,102%
10,Cn1ccnc1C(=O)/C=C/c1ccc(CC(=O)Nc2ccccc2)cc1,-12.9% (active)
11,O=C(Nc1nc(-c2ccc(Cl)cc2)nc2c1sc(=S)n2-c1ccccc1)C(F)(F)F,70.1%
12,NC(=O)c1cc(Br)ccc1NC(=O)/C=C/c1ccccc1,27.8%
13,Nc1nc(N)c2c(n1)NC(c1cccc(Nc3ccnc4cc(C(F)(F)F)ccc34)c1)CC(c1ccccc1)=N2 (stereo not drawn),18.5%
14,COc1ccc(C(=O)Nc2ncc(Cc3ccc(F)cc3)s2)cc1,22.4%
15,COc1ccc(C(=O)c2sc3nc(C)cc(C)c3c2N)cc1OC,88%
16,Oc1cccc2c1NCCC2,-8.83% (active)
17,COC(=O)CNC(=O)c1cccc(-c2cc(=O)c3c(OC)c(OC)c(OC)cc3o2)c1,89.8%
18,O=S(=O)(NCCNc1cc(-c2cn(-c3ccccc3)nc2-c2cccc(O)c2)ccn1)c1ccc(C(F)(F)F)cc1,21.6%
19,COC(=O)C1(O)NC(=C(C#N)C#N)C(C#N)=C1C(=O)c1ccc(OC)c(OC)c1 (stereo not drawn),110%
20,CC(=O)CCS(=O)c1ccccc1 (stereo not drawn),104%
21,NC(=O)c1ccccc1OCC(O)CO (stereo not drawn),95.6%
22,CCN(CC)CCCC(C)Nc1cnc(C(=O)Nc2cc(C)cc3cccnc23)cn1 (stereo not drawn),9.36% (active)

row,Structure (SMILES),growth
1,CCCNNC(=O)c1ccc(-c2ccc(NC(=O)CCCCCCC(=O)N[C@H](C(=O)N3C[C@H](O)C[C@H]3C(=O)N[C@@H](C)c3ccc(-c4scnc4C)cc3)C(C)(C)C)cc2)cc1,-10.1% (active)
2,O=C(NN1C(=O)CSC1c1ccc(Cl)cc1)c1[nH]c2ccc(F)cc2c1-c1ccccc1 (stereo not drawn),69.3%
3,O=C(O/C(=C/c1ccccc1)C(F)(F)F)c1ccccc1,109%
4,COc1cc(C(=O)c2c(-c3ccccc3)oc3c(OC)cccc23)cc(OC)c1OC,18.4%
5,CC(=O)NCc1cc(C)c(C)cc1C,93.4%
6,Cc1cc(Cc2cc(C)c(O)c(C)c2)cc(C)c1O,-0.94% (active)
7,CC(C)(C)n1cc(-c2ccnc(NCCCNS(=O)(=O)c3cccc(F)c3)n2)c(-c2ccc(Cl)c(O)c2)n1,104%
8,COC(=O)[C@H]1CCCN1C(=O)C1CCCN1C(=O)[C@@H](Cc1ccccc1)NC(=S)Nc1cc(C(F)(F)F)cc(C(F)(F)F)c1 (stereo partly drawn),100% and 58.2%
9,CCOC(=O)CSc1c(-c2ccccc2)c2cc(Cl)ccc2[nH]c1=O,98%
10,O=C1NC(=O)C(CSc2ccccc2)(c2ccccc2)N1 (stereo not drawn),105%
11,Cc1ccc(CCC(=O)Nc2ncc(Cc3cc(Cl)ccc3Cl)s2)o1,7.55% (active)
12,COc1cc(/C=N/NC(=O)Cn2c(-c3ccc(C)o3)nc3ccccc32)ccc1OCc1ccccc1,76.6%
13,COc1ccc(OC)c(Cn2cc3c(c2)-c2oncc2CC3)c1,3.48% (active)
14,COc1cc(NCc2cn(-c3ccc(C(=O)O)cc3)nc2-c2ccc(C(=O)O)cc2)cc(OC)c1OC,102%
15,COc1cc(/C=C/c2cn[nH]c2-c2ccc(C)cc2)cc(OC)c1OC,12.9%
16,O=C1Nc2cc(-c3ccncc3)ccc2/C1=C/c1ccc[nH]1,-15.9% (active)
17,CSC1=NC(=Nc2c(C)cccc2C)C2(CCC(C(C)(C)C)CC2)N1c1ccc(Cl)cc1 (stereo not drawn),38.3%
18,O=S(=O)(c1ccc(N/N=C\c2ccccc2Cl)cc1)c1ccc(N/N=C/c2ccccc2Cl)cc1,91.5%
19,COc1ccc(C2=NN(c3ccc(S(N)(=O)=O)cc3)C(c3ccc(Cl)cc3)C2)c(O)c1 (stereo not drawn),61.7%
20,O=C1/C(=C2/C=Nc3ccccc32)N(O)c2ccccc21,62.2%
21,Nc1cc(-c2ccccc2)ccc1O,93.5%
22,CCCCCCCC/C=C\CCCCCCCCOc1cccc(CC(=O)NCC[N+]2(C)CCCCC2)c1,52.6%

row,Structure (SMILES),growth
1,N=c1sc(Cc2cc(Cl)ccc2Cl)cn1CC(=O)c1ccccc1,61.3%
2,N#CSc1c[nH]c2ccc(/C=C/C(=O)/C=C(O)/C=C/c3ccc4[nH]cc(SC#N)c4c3)cc12,-8.53% (active)
3,O=Nc1c(O)ccc2ccccc12.O=Nc1c(O)ccc2ccccc12.O=Nc1c([O-])ccc2ccccc12.[Fe+3],106%
4,O=C(CNc1cccnc1)Nc1ccc(C(=O)/C=C/c2ccc(Cl)cc2)cc1,91.9%
5,O=Cc1cc2ccccc2nc1Nc1nccs1,57.2%
6,COc1ccc(-c2nc(C#N)c(NCC(c3ccc(Cl)cc3)N3CCCCC3)o2)cc1 (stereo not drawn),93.3%
7,NC(CC(N)C(=O)O)C(=O)O (stereo not drawn),90.5%
8,CCOC(=O)c1ccc(NCCC(=O)O)cc1,95.5%
9,O=C(O)CCC/C=C\C[C@H]1C=CC(=O)/C1=C/C[C@@H](O)CCc1cccc(C(F)(F)F)c1,-6.7% (active)
10,CCN(CC)CCNc1ccc([N+](=O)[O-])c2sc3ccccc3c(=O)c12,1.4% (active)
11,Cc1nc2cc(Nc3nc(Nc4ccc(F)cc4)nc(-c4ccc(Cl)cc4)n3)ccc2n1Cc1ccccc1,74.3%
12,C[Se]C(=O)CC1=C2C=C(F)C=CC2/C(=C\c2ccc(S(C)=O)cc2)C1C (stereo not drawn),-46.2% (active)
13,COc1cc(/C=N/NC(=O)c2ccccc2Nc2ccnc(C(F)(F)F)c2)ccc1O,80.5%
14,Oc1cccc2ccc(-c3nnc(SCc4ccc(O)c5ncccc45)n3-c3ccccc3)nc12,6.6% (active)
15,COc1ccc2[nH]c3nc4cnccc4cc3c2c1,117%
16,COc1ccc(-c2nc(SCC(=O)Nc3ccc(C(C)=O)cc3)[nH]c(=O)c2C#N)cc1,105%
17,CCc1c(Nc2ccccc2C)nc(N)[nH]c1=O,105%
18,O=C(N/N=C/c1ccc(Cl)cc1)c1ccc(NC(=O)c2ccccn2)cc1,78.2%
19,CCOC(=O)Nc1ccc2nc(Sc3ccc(Cl)cc3)sc2c1,0.385% (active)
20,CCCCn1c(Cc2ccc(Cl)cc2)nc2cc(OC)c(OC)cc2c1=O,58.6%
21,Clc1ccc(Nc2nc(Nc3ccccc3)nc(Nc3ccc(-c4cc(-c5ccc(Cl)cc5)on4)cc3)n2)cc1,93.4%
22,CC1COCC(C)N1C1=C(Cl)C(=O)c2ccccc2C1=O (stereo not drawn),-92% (active)

# Source: PubChem BioAssay (NCI)
